Experimental data taken from the supplement of paper PMC10646978.
± gives the standard deviation.

What was measured:
Conditions in all cases: modulator concentration 10 µM
[1] = system: RAW-Dual (murine macrophage reporter line); assay: NF-kB reporter (SEAP) activity fold change vs agonist alone; higher = enhanced NF-kB activity
In short: (§1)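 In 384-well plates holding 50 000 RAW-Dual murine macrophage reporter cells per well, compound at 10 μM final was pre-incubated for 1 hour at 37 °C, after which a PRR agonist was added overnight. Supernatant SEAP read with QUANTI-Blue at 620 nm absorbance reported NF-κB, and Lucia luciferase read with QUANTI-Luc luminescence reported IRF. Fold change values come from dividing each reporter signal by the mean of agonist-only control wells on the same plate, averaged over replicate plates with propagated errors.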

[2] = system: RAW-Dual (murine macrophage reporter line); assay: IRF reporter (Lucia luciferase) activity fold change vs agonist alone; higher = enhanced IRF activity
In short: as §1

[3] = system: RAW-Dual (murine macrophage reporter line); assay: viability score (confluency relative to resting cells, overnight) (fraction); higher = more viable, active = viable (0.7 or more)
In short: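 Two confluency masks, generated with IncuCyte software over all imaged wells, were applied to IncuCyte images of RAW-Dual macrophages. The cells, in 384-well plates, had been exposed overnight to 10 μM final compound. The viability score is confluency as a fraction of resting cells, and a compound met the cutoff only with both masks above 70% of resting cells.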

[4] = agonist: CpG ODN 1826 0.5 ug/mL

| Compound | NF-kB reporter [1, 4] | NF-kB reporter ([1]; agonist: LPS 0.1 ug/mL) | NF-kB reporter ([1]; agonist: MPLA […]) | IRF reporter ([2]; agonist: 3'3'-cGAMP 10 ug/mL) | IRF reporter ([2]; agonist: LPS 0.1 ug/mL) | IRF reporter ([2]; agonist: MPLA […]) | viability score [3] |
| --- | --- | --- | --- | --- | --- | --- | --- |
| COC(=O)C1=CN(CC2CCCO2)C=C(C(=O)OC)C1c1cccc(Br)c1 (configuration not stated) | 0.886 ± 0.18 | 0.871 ± 0.088 | 0.944 ± 0.073 | 0.975 ± 0.037 | 1.21 ± 0.13 | 1.29 ± 0.13 | 1 (active) |
| O=C(Nc1ccccn1)c1ccc(OCC2CCCO2)nc1 (configuration not stated) | 1.12 ± 0.064 | 1.02 ± 0.077 | 1 ± 0.031 | 0.936 ± 0.077 | 1.04 ± 0.059 | 1.04 ± 0.1 | 0.997 (active) |
| CN(C)CC/C=C1/c2ccccc2COc2ccc(CC(=O)O)cc21.Cl | 1.35 ± 0.26 | 1.22 ± 0.36 | 1.66 ± 0.75 | 0.953 ± 0.039 | 1.42 ± 0.17 | 1.2 ± 0.094 | 0.992 (active) |
| CS(=O)(=O)N(CC(=O)NCCSCc1cccc(Cl)c1)c1ccc(F)cc1 | 0.742 ± 0.059 | 1.06 ± 0.059 | 0.857 ± 0.07 | 1.2 ± 0.03 | 1.13 ± 0.1 | 0.867 ± 0.26 | 1.01 (active) |
| CN1CCOC(c2ccccc2)c2ccccc2C1.Cl (configuration not stated) | 1.11 ± 0.27 | 1.04 ± 0.052 | 1.05 ± 0.078 | 0.84 ± 0.031 | 1.36 ± 0.16 | 0.95 ± 0.23 | 1.01 (active) |
| O=C(NN=Cc1ccccc1C(F)(F)F)c1ccc(=O)[nH]n1 | 0.764 ± 0.062 | 0.877 ± 0.052 | 1.08 ± 0.098 | 0.964 ± 0.052 | 1.23 ± 0.08 | 1.28 ± 0.12 | 0.999 (active) |
| CS(=O)(=O)NCc1cccc(Oc2ccc(F)cc2)c1 | 1.03 ± 0.066 | 0.955 ± 0.079 | 0.997 ± 0.029 | 1.1 ± 0.046 | 0.992 ± 0.061 | 1.03 ± 0.1 | 0.997 (active) |
| COc1ccc(-c2nc3c4cnn(-c5ccc(C)cc5C)c4ncn3n2)c(O)c1 | 1.03 ± 0.058 | 1.1 ± 0.086 | 0.991 ± 0.11 | 1.05 ± 0.059 | 1.25 ± 0.14 | 1.09 ± 0.27 | 1 (active) |
| Cn1nc(CNC(=O)c2cccc3ccccc23)cc1C1CC1 | 1.18 ± 0.067 | 0.852 ± 0.065 | 0.963 ± 0.025 | 0.833 ± 0.031 | 1.06 ± 0.059 | 0.962 ± 0.15 | 0.817 (active) |
| CC(COc1ccccc1)N(CCCl)Cc1ccccc1.Cl (configuration not stated) | 0.328 ± 0.025 | 0.177 ± 0.015 | 0.355 ± 0.012 | 0.053 ± 0.0051 | 0.0504 ± 0.0018 | 0.0594 ± 0.011 | 0.186 (inactive) |
| CCN(CC)c1ccc(C=C(C#N)c2n[nH]c(N)c2C#N)c(OC)c1 | 1.43 ± 0.16 | 0.885 ± 0.095 | 0.976 ± 0.092 | 0.577 ± 0.036 | 0.865 ± 0.12 | 1.18 ± 0.15 | 1.02 (active) |
| CC1(C)[C@H](C(=O)O)N2C(=O)C[C@H]2S1(=O)=O | 0.998 ± 0.11 | 1.05 ± 0.079 | 1.06 ± 0.033 | 0.944 ± 0.072 | 0.931 ± 0.038 | 0.859 ± 0.068 | 0.994 (active) |
| CCN(CCCc1ccccc1)CCCc1ccccc1.O=C(O)CC(O)(CC(=O)O)C(=O)O | 1.32 ± 0.057 | 1.4 ± 0.11 | 2.08 ± 0.29 | 0.265 ± 0.014 | 0.448 ± 0.079 | 0.468 ± 0.11 | 0.991 (active) |
| COc1ccc(Cl)cc1S(=O)(=O)NCc1ccccn1 | 1.11 ± 0.07 | 0.901 ± 0.1 | 0.986 ± 0.026 | 1.01 ± 0.059 | 1.01 ± 0.1 | 0.936 ± 0.15 | 0.996 (active) |
| O=C(NCCN1CCOCC1)c1ccc(Cl)cc1 | 1.37 ± 0.2 | 1.13 ± 0.3 | 0.953 ± 0.055 | 0.95 ± 0.048 | 1.26 ± 0.43 | 1.01 ± 0.078 | 0.992 (active) |
| Clc1ccc(-c2nc(N3CCCCC3)nc3ccccc23)cc1 | 0.444 ± 0.033 | 0.975 ± 0.051 | 1.09 ± 0.041 | 0.839 ± 0.047 | 0.953 ± 0.073 | 1.39 ± 0.12 | 0.993 (active) |
| COc1ccc(C(C)NC(=O)c2[nH]nnc2-c2ccc(F)cc2)cc1 (configuration not stated) | 1.17 ± 0.066 | 0.983 ± 0.14 | 1.01 ± 0.054 | 0.669 ± 0.026 | 1.01 ± 0.094 | 0.958 ± 0.15 | 0.997 (active) |
| CC1(COc2ccc3c(c2)ncn3-c2ccc3cccc(N4CCC(N)CC4)c3n2)COC1 | 0.379 ± 0.25 | 0.397 ± 0.099 | 2.05 ± 0.24 | 0.0544 ± 0.0038 | 0.345 ± 0.037 | 0.339 ± 0.06 | 0.464 (inactive) |
| Cl.OC(CCN1CCCCC1)(c1ccccc1)C1CCCCC1 (configuration not stated) | 0.338 ± 0.034 | 1.01 ± 0.081 | 1.11 ± 0.075 | 1.03 ± 0.058 | 1.11 ± 0.19 | 1.08 ± 0.34 | 1.01 (active) |
| Cc1ccc(S(=O)(=O)Nc2ccccc2-c2nc3ccccc3o2)cc1 | 2.45 ± 0.19 | 1.24 ± 0.081 | 1.45 ± 0.051 | 0.323 ± 0.033 | 1.09 ± 0.048 | 1.21 ± 0.08 | 0.713 (active) |
| OCCN(CCO)CC(O)Cn1c2ccc(Cl)cc2c2cc(Cl)ccc21 (configuration not stated) | 0.232 ± 0.013 | 0.503 ± 0.042 | 0.407 ± 0.024 | 0.695 ± 0.032 | 2.78 ± 0.18 | 1.52 ± 0.18 | 0.0946 (inactive) |
| Cc1ccc2c(c1)C(=O)CC(O)(C(F)F)O2 (configuration not stated) | 0.922 ± 0.073 | 1 ± 0.067 | 0.954 ± 0.062 | 0.764 ± 0.12 | 0.984 ± 0.089 | 0.959 ± 0.14 | 1 (active) |
| CN(Cc1cnc2nc(N)nc(N)c2n1)c1ccc(C(=O)N[C@@H](CCC(=O)O)C(=O)O)cc1 | 0.668 ± 0.16 | 0.862 ± 0.28 | 0.764 ± 0.045 | 0.612 ± 0.049 | 1.02 ± 0.35 | 0.993 ± 0.16 | 0.574 (inactive) |
| CCc1nc2ccccc2[nH]1 | 1.04 ± 0.18 | 0.954 ± 0.076 | 1.06 ± 0.1 | 0.998 ± 0.028 | 1.23 ± 0.12 | 1.44 ± 0.21 | 1.01 (active) |
| Oc1ccc(OCc2ccccc2)cc1 | 1.78 ± 0.25 | 1.51 ± 0.34 | 1.34 ± 0.095 | 0.665 ± 0.033 | 1.46 ± 0.27 | 1.42 ± 0.17 | 0.832 (active) |
| O=C(O)CCCNC(=O)c1ccccc1C(=O)O | 0.896 ± 0.092 | 0.911 ± 0.067 | 0.952 ± 0.093 | 1.04 ± 0.043 | 1.3 ± 0.14 | 1.41 ± 0.21 | 1.03 (active) |
